PubChem BioAssay AID2534 (National Center for Advancing Translational Sciences (NCATS), 2010)
Records with an inconclusive call do not appear. Activity calls are given as the source filed them. Calls come from the whole dose curve; as a rule, active = well fitted curve in the direction sought with a large enough effect; inconclusive = small, poorly fitted or top-dose-only effect, or effect the other way, or another doubt; inactive = no such curve, though single readings can be large or run the other way.

molecular target: Pyruvate kinase PKLR (Homo sapiens) (UniProt P30613); experiment: Secondary Concentration-Response Assay for Activators of Human Reticulocyte Pyruvate Kinase: for Probe SAR; settings: purified hPK-R, ATP production, Kinase-Glo luminescence; series mostly up to 57.5 µM
Sequence (P30613 whole entry, looked up): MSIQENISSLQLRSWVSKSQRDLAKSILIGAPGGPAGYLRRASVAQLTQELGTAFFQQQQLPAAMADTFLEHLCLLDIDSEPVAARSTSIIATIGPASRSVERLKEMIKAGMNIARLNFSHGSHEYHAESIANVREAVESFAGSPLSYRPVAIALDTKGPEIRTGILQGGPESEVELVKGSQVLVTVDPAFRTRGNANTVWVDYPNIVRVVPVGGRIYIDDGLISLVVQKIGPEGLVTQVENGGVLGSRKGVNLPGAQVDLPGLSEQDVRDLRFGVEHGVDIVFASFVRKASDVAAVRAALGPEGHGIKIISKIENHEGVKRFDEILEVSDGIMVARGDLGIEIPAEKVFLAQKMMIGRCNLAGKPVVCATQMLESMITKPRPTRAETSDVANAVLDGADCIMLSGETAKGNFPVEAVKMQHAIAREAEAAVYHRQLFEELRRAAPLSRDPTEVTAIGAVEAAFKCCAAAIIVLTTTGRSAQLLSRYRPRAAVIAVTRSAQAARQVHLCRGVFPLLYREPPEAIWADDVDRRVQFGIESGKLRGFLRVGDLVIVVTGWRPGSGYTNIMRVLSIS
Text: NIH Chemical Genomics Center [NCGC]
Wael M. Rabeh, Lyudmila Nedyalkova and Hee-Wan Park [Structural Genomics Consortium, 100 College St. Toronto, Ontario, Canada]
Human pyruvate kinase reticulocyte (hPK-R) enzyme was supplied as a highly purified (>95% pure) preparation from Structural Genomics Consortium in Toronto (Ontario, Canada) and assayed for its ability to generate ATP from ADP using phosphoenolpyruvate (PEP) as a substrate. ATP generation was detected in a coupled reaction by luciferase-mediated luminescence, an ATP-dependent process. Pyruvate kinase substrates, PEP and ADP, were present in the assay at Km and approximately 10-fold below Km respectively. The enzyme was assayed at an intermediate level of activity to screen for both inhibitors and activators.
NCGC Assay Protocol Summary for R-isoform
Three uL of substrate mix (at r.t.) in assay buffer (50 mM Imidazole pH7.2, 50 mM KCl, 7 mM MgCl2, 0.01% Tween 20, 0.05% BSA) was dispensed into white solid bottom 1,536 well microtiter plates so that the final concentrations of substrates in the assay were 0.1 mM ADP and 0.5 mM PEP. 23 nL of compound were delivered by a pin tool and 1 uL of enzyme mix (final concentration of 0.1 nM) in assay buffer (4 degree Celsius) was added. Plates were incubated at room temperature for 1 hour. Two uL of detection mix (Kinase-Glo, Promega; at 4 degree Celsius protected from light) was added and luminescence read by a ViewLux (Perkin Elmer) at 1 second exposure/plate. Data were normalized to the uninhibited (row 31). Additionally, a no enzyme and 5-fold enzyme control was dispensed in row 32, split equally between the two conditions.

SMILES	outcome
Cc1cc(NS(=O)(=O)c2ccc3c(c2)CCC(=O)N3)ccc1F	inactive
CN(C)c1cccc(S(=O)(=O)N2CCN(S(=O)(=O)c3ccc4c(c3)OCCO4)CC2)c1	inactive
O=C1c2ccccc2C(=O)N1c1cncc2ccccc12	inactive
O=C1CCc2cc(Cl)c(S(=O)(=O)Nc3ccc(Cl)c(Cl)c3)cc2N1	inactive
O=C1c2ccccc2C(=O)N1c1ccccn1	inactive
O=C1CCc2cc(S(=O)(=O)Nc3ccccc3F)ccc2N1	inactive
Cc1ccccc1NS(=O)(=O)c1ccc2c(c1)CCC(=O)N2	inactive
O=C1c2ccccc2C(=O)N1c1cccnc1	inactive
O=C1c2ccccc2C(=O)N1Cc1ccccc1	inactive
O=C1CCc2cc(S(=O)(=O)Nc3ccc4ncccc4c3)ccc2N1	inactive
Cc1ccc(NS(=O)(=O)c2cc3c(cc2Cl)CCC(=O)N3)cc1Cl	inactive
O=C1c2ccccc2C(=O)N1c1noc2ccccc12	inactive
O=C1c2ccccc2C(=O)N1c1ccc(Cl)cc1	inactive
COC(=O)c1ccc2c(c1)S(=O)(=O)N=C2Sc1cc(C)ccc1C	inactive
O=C1c2ccccc2C(=O)N1Cc1cccnc1	inactive
O=C1CCc2cc(S(=O)(=O)Nc3ccc(F)cc3)ccc2N1	inactive
O=C1CCc2cc(S(=O)(=O)Nc3cccc(Br)c3)ccc2N1	inactive
Cc1c(Cl)cccc1NS(=O)(=O)c1cc2c(cc1Cl)CCC(=O)N2	inactive
Nc1cccc(S(=O)(=O)N2CCCN(S(=O)(=O)c3ccc4c(c3)OCCO4)CC2)c1	inactive
O=C1CCc2cc(S(=O)(=O)Nc3ccc(Cl)c(Cl)c3)c(F)cc2N1	inactive

SMILES	outcome
O=C1c2ccccc2C(=O)N1c1nccs1	inactive
Cc1ccc(NS(=O)(=O)c2ccc3c(c2)CCC(=O)N3)cc1F	inactive
N#Cc1ccc(NS(=O)(=O)c2ccc3c(c2)CCC(=O)N3)cc1	inactive
Cc1cccc(NS(=O)(=O)c2ccc3c(c2)CCC(=O)N3)c1	inactive
COc1cc(N2C(=O)c3ccccc3C2=O)c2ncccc2c1	inactive
O=C1c2ccccc2C(=O)N1C1CCCCC1	inactive
O=C1c2ccccc2C(=O)N1c1cnc2ccccc2c1	inactive
Cc1ccc(C)c(OC2=NS(=O)(=O)c3ccccc32)c1	inactive
O=C1CCc2cc([S+](=O)([O-])Nc3ccc(N[S+](=O)([O-])c4ccc5c(c4)CCC(=O)N5)cc3)ccc2N1	inactive
O=C1c2ccccc2C(=O)N1c1cccc2cnccc12	inactive
O=C1c2ccccc2C(=O)N1Cc1ccccn1	inactive
O=C1CCc2cc(S(=O)(=O)Nc3ccccc3-c3ccccc3)ccc2N1	inactive
CNc1cccc(S(=O)(=O)N2CCCN(S(=O)(=O)c3ccc4c(c3)OCCO4)CC2)c1	inactive
COc1cccc(NS(=O)(=O)c2ccc3c(c2)CCC(=O)N3)c1	inactive
O=C1CCc2cc(S(=O)(=O)NCc3ccccc3)ccc2N1	inactive
O=C(O)c1ccccc1SC1=NS(=O)(=O)c2ccccc21	inactive
COc1ccccc1NS(=O)(=O)c1ccc2c(c1)CCC(=O)N2	inactive
O=C1CCc2cc(S(=O)(=O)Nc3cccnc3)ccc2N1	inactive
O=C1c2ccccc2C(=O)N1c1ccncc1	inactive
O=C1c2ccccc2C(=O)N1c1cccc2ncccc12	inactive
